# Bioassay records deposited in PubChem BioAssay by National Center for Advancing Translational Sciences (NCATS).
# Rows were chosen to be rich in hits. Some 18% of all compounds tested hit in one or more screens of this group.
# IL1B secr inh: qHTS for Inhibitors of Inflammasome Signaling: IL-1-beta AlphaLISA Primary Screen; THP-1 LPS/ATP IL-1B secretion, AlphaLISA, 16 h; hits give low values; activity change, % at 57.5 µM; 360,000 tested, 4.7% active; AID 743279, 2014; in the data active = activity change below about -50%; inconclusive = mostly about -30% to -49%
#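 Secreted IL-1B measured by AlphaLISA bead assay after 16 h compound exposure of THP-1 cells; compounds (final up to 57.5 uM) added 1 h before LPS (250 ng/mL) and ATP (1.25 mM) stimulation; lower signal means less secretion.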
# TDP1 block: qHTS Assay for Inhibitors of Tyrosyl-DNA Phosphodiesterase (TDP1) | AID 485290, 2010 | 350,000 tested, 0.28% active | Potency, µM (highest dose often 130 µM), without a hit: top-dose activity change, negative = inhibition, most hits filed as inhibitors | recombinant TDP1, AlphaScreen DNA substrate cleavage; also: potency is read from the fitted curve at half-maximal effect; nearly all actives have a fitted effect of over 40% in size
# Target sequence (Q9NUW8 whole entry, looked up): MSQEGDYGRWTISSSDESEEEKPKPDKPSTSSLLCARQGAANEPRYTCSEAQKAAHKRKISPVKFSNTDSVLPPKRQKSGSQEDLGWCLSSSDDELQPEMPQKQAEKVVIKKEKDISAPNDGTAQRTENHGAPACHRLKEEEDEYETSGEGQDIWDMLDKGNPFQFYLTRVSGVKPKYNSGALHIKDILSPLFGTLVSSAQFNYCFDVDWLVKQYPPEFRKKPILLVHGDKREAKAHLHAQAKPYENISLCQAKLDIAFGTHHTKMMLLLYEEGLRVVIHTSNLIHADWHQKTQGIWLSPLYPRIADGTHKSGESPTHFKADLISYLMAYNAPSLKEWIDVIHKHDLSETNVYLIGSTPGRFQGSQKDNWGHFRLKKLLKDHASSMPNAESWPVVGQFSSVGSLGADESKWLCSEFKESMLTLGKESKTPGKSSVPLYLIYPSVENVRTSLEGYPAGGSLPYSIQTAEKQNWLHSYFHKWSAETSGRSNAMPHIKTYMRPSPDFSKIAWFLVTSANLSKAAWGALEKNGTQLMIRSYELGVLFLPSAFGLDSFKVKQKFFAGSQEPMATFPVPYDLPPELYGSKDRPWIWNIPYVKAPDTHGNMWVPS
#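 Recombinant E. coli-expressed Tdp1 (1 nM) preincubated with compound 15 min at RT, then 5'-biotin/3'-phosphotyrosine-FITC DNA substrate (15 nM) added for 5 min. AlphaScreen beads (10 ug/ml) added, 10 min RT; tyrosine-FITC cleavage read as signal loss.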
# TDP1 cell noCPT: qHTS for Inhibitors of human tyrosyl-DNA phosphodiesterase 1 (TDP1): qHTS in cells in absence of CPT | DT40 Tdp1-/- hTDP1 cells, no CPT, ATP luminescence, 48 h | Potency, µM (series often up to 46.2 µM), for the others: at the top dose activity change, negative = growth inhibition, most hits filed as inhibitors | 420,000 tested, 15% active | AID 686978, 2013; also: potency is read from the fitted curve at half-maximal effect; nearly all actives have a fitted effect of over 55% in size
#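 Stably hTDP1-transfected Tdp1-null chicken DT40 cells were treated with library compounds minus camptothecin and grown for at least 48 hr at 37 °C, after which cellular ATP was quantified by luminescence.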
# TDP1 cell CPT: qHTS for Inhibitors of human tyrosyl-DNA phosphodiesterase 1 (TDP1): qHTS in cells in presence of CPT; 420,000 tested, 12% active; Potency, µM (titrated, usually from 46.2 µM), without a hit: at the highest dose activity change, negative = growth inhibition, hits mostly inhibitors; chicken DT40 Tdp1-/-;hTDP1 cells + 20 nM CPT, ATP luminescence, 48 h; also: potency is read from the fitted curve at half-maximal effect; nearly all actives have a fitted effect of over 55% in size
#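 Chicken DT40 Tdp1-/- cells complemented with human TDP1, 400 cells/well, exposed to compounds plus 20 nM camptothecin for at least 48 h at 37 C; viability read as ATP content by CellTiter-Glo luminescence.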
# Six1-Eya2 inh: qHTS Assay for Inhibitors of the Six1/Eya2 Interaction; AID 651725, 2012; AlphaScreen GST-Six1/His-Eya2 binding, biochemical; hits give low values; activity change, % (no concentration beside the values); Homeobox protein SIX1 (Homo sapiens) + Protein phosphatase EYA2 (Homo sapiens), …; 360,000 tested, 0.56% active; in the data active = activity change below about -65%; inconclusive = mostly about -30% to -63%
#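 AlphaScreen luminescence read after one hour at 37 °C in darkness. Pin-transferred compounds met GST-Six1 and His-Eya2 protein (5X stock 250 nM/500 nM) plus glutathione donor and Ni-chelate acceptor beads (5X, 50 ug/mL).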
# CtBP-E1A inh: qHTS Assay for Inhibitors of the CtBP/E1A Interaction | AID 651724, 2012 | AlphaScreen GST-E1A/His-CtBP binding, 1536-well; hits give low values | CtBP / adenovirus E1A interaction (AlphaScreen) | activity change, % (concentration not given with the values) | 340,000 tested, 0.49% active; in the data active = activity change below about -65%; inconclusive = mostly about -30% to -63%
#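 In 5 uL wells, 23 nL compound meets equimolar GST-E1A and His-CtBP (5X stock 125 nM each) for 2 h, 37 °C. Beads (5X, 50 ug/mL) then 1 h, 37 °C, dark.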
# * hit, by the source's call; ? = inconclusive; / = not tested or not shown; [ ] = another dose, or the depositor's remark. Unless noted, calls follow the shape of the dose curve; as a rule, active = well fitted curve in the direction sought with a large enough effect; inconclusive = small, poorly fitted or top-dose-only effect, or another doubt; inactive = no such curve, though single readings can be large; an effect the other way counts as inactive or inconclusive. % is scaled to controls: 0 for no effect and ±100 for the full control effect.
SMILES,IL1B secr inh,TDP1 block,TDP1 cell noCPT,TDP1 cell CPT,Six1-Eya2 inh,CtBP-E1A inh
CCN(C[C@H]1N[C@@](Cc2ccccc2)(C(=O)OC)[C@H]2C(=O)N(Cc3ccccc3)C(=O)[C@@H]12)S(=O)(=O)c1ccc(OC)cc1,7,2%,?,?,-3,-7
CCCSc1nc2sc3c(c2c(=O)[nH]1)CCN(Cc1ccccc1)C3,38,5%,21µM*,?,-3,-6
COc1ccc(CN2CCN(C3CCSCC3)CC2CCO)c(C)c1C (configuration not stated),-4,-3%,16µM*,18µM*,-1,-1
CCOC(=O)c1c(C)[nH]c(C)c1S(=O)(=O)N1CCC(c2ccccc2)C1 (configuration not stated),5,6%,?,-25%,-11,/
CC1=NN(C(=O)CCc2ccccc2)C(O)(c2ccncc2)C1 (configuration not stated),-4,1%,17%,3%,4,-18
CCOC(=O)C(NC(C)=O)(Nc1ccc(S(=O)(=O)Nc2ncccn2)cc1)C(F)(F)F (configuration not stated),-6,2%,?,?,2,-1
CN(C)CCCNC(=O)c1ccc(-c2nc(-c3ccc(Cl)cc3)cs2)cc1,-97*,2%,21µM*,16µM*,3,-23
Cc1cc(NC(=O)CSc2ccc(Cl)cc2)no1,-16,-4%,16µM*,13µM*,-1,2
CCC(NC(=O)CCc1ccccc1)c1ccccc1 (configuration not stated),-9,-6%,-2%,1%,4,19
CCOC(=O)c1ccccc1NC(=O)Cn1c(=O)n(-c2ccc(CC)cc2)c(=O)c2c(C)c(C(=O)N(C)C)sc21,/,2%,12µM*,8.2µM*,/,/
CC(C)c1ccc(S(=O)(=O)N2CCN(C(=O)CN3C(=O)NC4(CCCCC4)C3=O)CC2)cc1,-9,-10%,-22%,?,0,1
CC(C)(C)NC(=O)CCc1nnc(Cc2c[nH]c3ccccc23)o1,23,0%,1%,?,-2,-20
Cc1ccc(C)c(Nc2nn3c(=O)c4ccc(C(=O)NCCC5=CCCCC5)cc4nc3s2)c1,/,6%,7.3µM*,6.5µM*,/,/
COc1cc(C)nc(Oc2ccc(OCc3ccccc3)nn2)n1,4,3%,-1%,-22%,3,8
Cc1cc2c(cc1C)NC(CC(=O)NCc1ccccc1)C(=O)N2 (configuration not stated),1,2%,-23%,?,-7,-12
CCc1ccc(OC(=O)Cc2ccc(OC)c(S(=O)(=O)N3CCOCC3)c2)cc1,-6,0%,3%,4%,-3,-2
Cc1ccn(S(=O)(=O)c2ccc(N3CCCC3=O)cc2)n1,8,2%,-17%,-2%,21,3
O=C(Nc1nnc(SCc2cc(=O)c3ccccc3[nH]2)s1)c1ccccc1,/,0%,7.3µM*,23µM*,/,/
c1ccc(NC2=NCCN2CCC2CCCC2)cc1,-9,/,-18%,?,-2,4
CS(=O)(=O)n1nc(-c2ccco2)nc1NCc1ccccc1Cl,/,-5%,18µM*,?,/,/
Cc1c(C)n(Cc2ccccc2)c2ccc(C(=O)NCc3ccco3)cc12,/,8%,16µM*,?,/,/
O=C(O)c1nnn(-c2cc(C(F)(F)F)cc(C(F)(F)F)c2)c1-c1ccccc1,-13,3%,0%,-1%,15,0
O=C(CCl)Nc1cn(-c2ccccc2)nc1-c1ccccc1,-97*,-5%,3.7µM*,2.9µM*,1,/
Cc1ccc(NC(=O)C(Cc2ccccc2)NS(=O)(=O)c2ccc3c(c2)CCC(=O)N3)cc1 (configuration not stated),/,1%,-44%,2%,/,/
Cc1cc(N2CCN(C(=O)Nc3ccccc3C#N)CC2)c2ccccc2n1,-16,4%,-13%,-17%,-3,-3
SMILES,IL1B secr inh,TDP1 block,TDP1 cell noCPT,TDP1 cell CPT,Six1-Eya2 inh,CtBP-E1A inh
CCC(C)(NC(=O)Cc1c[nH]c2ccccc12)C(=O)NC1CCCCC1 (configuration not stated),17,3%,0%,-4%,0,0
O=C(Nc1ccc(OC(F)(F)F)cc1)c1ccc(-n2cncn2)nc1,4,-5%,-11%,1%,28,0
CCOc1ccc(Cl)cc1S(=O)(=O)N1CCN(c2ccc(C)c(C)c2)CC1,-17,4%,?,?,-11,0
CCOC(=O)C1CCN(C(c2cc3c(C)ccc(C)c3[nH]c2=O)c2nnnn2C2CCCCC2)CC1 (configuration not stated),13,4%,?,28µM*,0,-2
CC(C)C(C(=O)NC(C)(C)C)N(CCN1CCOCC1)C(=O)CNS(=O)(=O)c1ccccc1 (configuration not stated),-4,16%,-8%,-1%,13,0
O=C(NCc1ccc(F)cc1)c1cc(-c2ccncc2)nc2ccccc12,15,4%,?,?,2,-7
COc1ccc(N(CC(=O)Nc2nccs2)S(=O)(=O)c2c(C)nn(C)c2C)cc1,-16,2%,?,-4%,1,-21
Cn1c(=O)[nH]c(=O)c2c1nc(N1CCOCC1)n2CCc1ccccc1,6,10%,-24%,-13%,-4,0
NC(=O)C1CCN(C2CC(=O)N(Cc3ccc(N4CCCC4=O)cc3)C2=O)CC1 (configuration not stated),4,0%,?,26µM*,-4,1
CN(C)c1ncnc2c1nnn2C1OC(CO)C(O)C1O (configuration not stated),96,/,0.33µM*,0.58µM*,-2,-17
Cc1ccc(Cn2c(O)c(N=NC(=S)Nc3ccccc3F)c3ccccc32)cc1,-6,11%,5.8µM*,6.5µM*,-19,/
CN(Cc1cc(Br)cc(Br)c1N)C1CCCCC1,/,-9%,9.4µM*,?,/,/
Cc1ccc(OCCC(=O)N(Cc2ccccc2)c2c(N)n(Cc3ccccc3)c(=O)[nH]c2=O)cc1,-8,1%,21µM*,?,7,-1
